Only some compounds are listed: those with a hit (about 12% of all), similar ones and a draw of the others.
G9a block – G9a (human) methyltransferase inhibition. actives 8.8% (n = 350,000). Q96KQ7. Potency, µM (doses to about 102 µM), for the others: at the top dose activity, negative = inhibition, most hits filed as inhibitors. AID 504332. G9a H3K9 monomethylation, AlphaScreen, 2 h; also: % is scaled to controls: 0 for no effect and ±100 for the full control effect; nearly all actives have a fitted effect of over 75% in size
Target sequence (Q96KQ7 913-1193 limits assumed): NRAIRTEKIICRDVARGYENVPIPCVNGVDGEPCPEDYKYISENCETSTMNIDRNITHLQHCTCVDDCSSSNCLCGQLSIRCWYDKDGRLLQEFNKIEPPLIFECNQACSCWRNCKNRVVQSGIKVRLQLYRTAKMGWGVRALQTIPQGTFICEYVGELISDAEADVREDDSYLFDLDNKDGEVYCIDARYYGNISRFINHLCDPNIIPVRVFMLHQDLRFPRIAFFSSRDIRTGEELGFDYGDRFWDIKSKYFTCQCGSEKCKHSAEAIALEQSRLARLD
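G9a (20 nM) preincubated 15 min RT with compounds, then 500 nM biotinylated H3K9 peptide and 20 uM SAM added; 2 h RT reaction. Monomethyl-H3K9 product detected by AlphaScreen with anti-H3K9me1 antibody, streptavidin donor and anti-rabbit IgG acceptor beads.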
Sfp inh – Sfp phosphopantetheinyl transferase inhibition. Biochemical Sfp PPTase activity, qHTS. Potency, µM, for the others: largest response in the series, negative = inhibition, usual class: inhibitors. actives 3.5% (n = 310,000). AID 1490;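 also: the enzyme is Sfp with the accession as filed and its product quenches rhodamine fluorescence; 0% = enzyme reaction without inhibitor and -100% = no enzyme wells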
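Buffer: 50 mM Hepes-Na pH 7.6, 10 mM MgCl2, 0.01% Nonidet P-40, 0.01% BSA. Enzyme 15 nM, pre-exposed to compound 15 min; substrates then added and fluorescence change tracked over 30 min.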
BAZ2B inh – blocks human BAZ2B; actives 4.4% (n = 360,000); Potency, µM (titrated, usually from 114 µM), inactives show at the top dose activity change, negative = inhibition, most hits filed as inhibitors; Q9UIF8; AID 504333; AlphaScreen BAZ2B-H3K14Ac peptide displacement; also: % is scaled to controls: 0 for no effect and ±100 for the full control effect; nearly all actives have a fitted effect of over 60% in size
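Protein-peptide AlphaScreen: BAZ2B 50 nM, b-H3K14Ac 50 nM, 1x PBS pH 7.4 + 0.01% Tween-20. Preincubation 30 min RT; cpd 30 min RT (top 110 uM); beads 20 min RT, light-protected.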
HP1b binding inh – inhibitors of HP1-beta chromodomain binding to methylated histone tails; Potency, µM (titrated, usually from 114 µM), inactives show at the highest dose activity change, negative = inhibition, most hits filed as inhibitors; AlphaScreen HP1-beta / biotin-H3K9me3 peptide binding; P83916; actives 0.56% (n = 390,000); also: nearly all actives have a fitted effect of over 70% in size
Target sequence (P83916 whole entry, looked up): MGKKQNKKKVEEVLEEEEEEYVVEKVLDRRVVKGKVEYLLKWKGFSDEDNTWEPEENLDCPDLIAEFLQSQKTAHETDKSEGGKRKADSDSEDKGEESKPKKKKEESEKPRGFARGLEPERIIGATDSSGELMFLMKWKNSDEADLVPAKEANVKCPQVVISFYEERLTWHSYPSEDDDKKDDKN
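AlphaScreen: HP1-beta (50 nM) preformed 30 min with biotin-H3(1-18)K9me3 peptide (50 nM) in PBS pH 7.4, 0.01% Tween-20. Compound added for 30 min at RT, then streptavidin donor/nickel chelate acceptor beads (10 ug/mL) for 30 min.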
JMJD2A Tudor inh – inhibitors of human JMJD2A Tudor domain; O75164; Potency, µM (highest dose often 114 µM), for the others: at the top dose activity change, negative = inhibition, actives largely listed as inhibitors; actives 4.4% (n = 390,000); AID 504339; AlphaScreen JMJD2A-Tudor / H3K4me3 peptide binding; also: % is scaled to controls: 0 for no effect and ±100 for the full control effect; nearly all actives have a fitted effect of over 50% in size
Numbers without * were called inactive; ? = inconclusive; / = no result shown; ! = not active in a repeat; [ ] = another dose, or the depositor's remark. Calls follow the shape of the dose curve; as a rule, active = well fitted curve in the direction sought with a large enough effect; inconclusive = small, poorly fitted or top-dose-only effect, or another doubt; inactive = no such curve, though single readings can be large; an effect the other way counts as inactive or inconclusive. Potency is read from the fitted curve at half-maximal effect.

SMILES | G9a block | Sfp inh | BAZ2B inh | HP1b binding inh | JMJD2A Tudor inh
Cc1ccc2nc3c(cc(S(=O)(=O)c4ccccc4)c(=N)n3Cc3ccco3)c(=O)n2c1 | -10% | -16% | ? | 38% | -10%
O=C(NCC(c1cccs1)N1CCOCC1)c1ccccc1NS(=O)(=O)c1ccc(Br)cc1 (configuration not stated) | -14% | -2% | -3% | 16% | -21%
Cc1cccc(C)c1NC(=O)CN(C)C(=O)Cc1cccc(C(F)(F)F)c1 | -2% | 12% | 1% | 50% | -15%
CCN(CC)CCOC(=O)C1c2ccccc2Oc2ccccc21 | / | -13% | -13% | 25% | -13%
O=c1c2ccccc2nc(N2CCN(c3cccc(Cl)c3)CC2)n1-c1ccccc1 | 0%[59 µM] | / | / | 37% | -15%
COC(=O)C1=C(C)N(Cc2ccccc2)C(=NCCc2cccnc2)N[C@H]1c1ccc(Br)cc1 | -2%[12.7 µM] | -8% | 56µM* | 3% | 28µM*
Cc1ccc(C)c2[nH]c(=O)c(CN(Cc3ccc4c(c3)OCO4)Cc3nnnn3Cc3ccco3)cc12 | -48%[59 µM] | 50µM* | -38% | 25% | -31%
c1ccc2sc(N3CCN(Cc4nnnn4CC4CCCO4)CC3)nc2c1 (configuration not stated) | 28µM* | -7% | / | 26% | -12%
COc1ccc(OCC(=O)N/N=C/C=C/c2ccccc2)cc1 | 27% | 7% | -1% | 30% | -6%
COc1cccc(CNCc2ccc(SC)cc2)c1OC | 22µM* | -18% | ? | ? | 13µM*
COC(=O)c1ccc(C2Nc3cccc4cccc(c34)N2)cc1 | 28µM* | ? | 35µM* | 45µM* | 20µM*
O=C(O)CCn1c(-c2ccccc2)cc2c1CCCC2=O | 50µM* | -16% | -2% | 29% | -18%
COC(=O)c1ccc(N2CCN(C)CC2)c(NC(=O)COc2cccc(C)c2)c1 | -4%[59 µM] | 16% | -12% | -16% | -4%
COc1ccc(CSc2nnnn2C)cc1[N+](=O)[O-] | 4% | 17% | 1% | 33% | -4%
COCCNC(=O)[C@@H]1CCCN1S(=O)(=O)c1cccc2cccnc12 | -4%[12.7 µM] | / | 5% | 35% | -4%
COc1ccc(NC(=O)Nc2cc(C)cc(C)c2)cn1 | 6% | 4% | -3% | 35% | -12%
Cn1cnnc1SCC(=O)N1CCN(C(=O)c2ccco2)CC1 | 35µM* | 10% | -32% | 25% | -8%
Cc1cc(C)cc(C(=O)Nc2nnc3n2CCS3)c1 | 8%[59 µM] | / | ? | 20%[57 µM] | -23%
O=C(NNc1ccc(C(F)(F)F)cc1[N+](=O)[O-])c1ccc(NS(=O)(=O)c2ccc(F)cc2)cc1 | 25µM* | 7% | 10µM* | ? | 22µM*
CCCn1cc(SCC(=O)Nc2ccc3c(c2)OCO3)c2ccccc21 | ? | 10% | ? | 8% | ?
O=S(=O)(O)c1ccc(Cl)c(Cl)c1 | / | / | / | 19%[57 µM] | -8%
CCOC(=O)c1ccccc1NC1CC(=O)N(c2ccccc2C)C1=O (configuration not stated) | ? | 79µM* | 1% | 7% | -20%
Cc1cccc(-c2nc(Nc3ccc(N4CCOCC4)cc3)c3ccccc3n2)c1 | 7.1µM* | 2% | 25µM* | -35% | 40µM*
Brc1ccc(C2=Nc3cccc4cccc(c34)N2)o1 | 16µM* | -18% | ? | 45µM* | ?
CCN(CC(=O)Nc1ccc(OC)cc1)C(=O)c1ccc2c(c1)NC(=O)CS2 | 45µM* | / | 5% | -5% | -16%
SMILES | G9a block | Sfp inh | BAZ2B inh | HP1b binding inh | JMJD2A Tudor inh
COc1ccc(CN2CCNC(=O)C2CC(=O)NCC2CCOCC2)c(F)c1 (configuration not stated) | 79µM* | 3% | -3% | 13% | -6%
N#Cc1ccc(NCC(=O)N2CCN(S(=O)(=O)c3ccccc3)CC2)cc1 | 16%[12.7 µM] | / | -2% | 66% | -1%
CC(C)(CN1CCCCC1)NS(=O)(=O)c1ccc(Cl)cc1 | -18%[59 µM] | -3% | 5% | 1% | -10%
O=S(=O)(Nc1c(O)ccc2ccccc12)c1cccc2ccccc12 | / | / | / | 79µM* | 79µM*
O=C1C(=O)N(c2nccs2)C(c2ccccc2F)/C1=C(\O)c1ccc2c(c1)OCCO2 (configuration not stated) | -11%[0.0925 µM] | -3% | 50µM* | 0% | ?
N#Cc1sc(=O)[nH]c1Cl | / | 50µM* | / | 17% | 89µM*!
CCCCNc1ccc(-c2nc(-c3ccccn3)no2)cc1[N+](=O)[O-] | -7%[59 µM] | / | -5% | 43% | -27%
Cc1nnc(C)n1/N=C/c1cc(Br)ccc1O | 10µM* | -22% | 7% | 2% | 28µM*
Cn1c(/C=N/O)nc2ccccc21 | / | -24% | -14% | 55% | -12%[11.4 µM]
O=C(C1=C(O)C(=O)N(Cc2ccco2)C1c1cccc([N+](=O)[O-])c1)c1ccco1 (configuration not stated) | / | ? | 5% | -13% | 50µM*
CCCCNCCOCCOc1ccc(C)cc1[N+](=O)[O-] | 18µM* | 3% | ? | ? | 2.8µM*
Cc1ccccc1OCC(=O)Nc1ccccc1C(=O)N1CCCCC1 | ? | 16% | -2% | 31% | -1%
O=C(COc1cccc(Cl)c1)NNC(=S)Nc1ccccc1 | 7.1µM* | -4% | 9% | ? | -29%[57.1 µM]
COc1ccc2ccccc2c1/C=N/N1C(=O)CSC1=S | ? | ? | / | -18% | ?
CC1CCN(CCC(=O)Nc2nccs2)CC1 | 19% | 10% | 0% | 38% | -11%
COc1ccccc1N1CCN(/N=C/c2cc(OC)c(OC(C)=O)c(OC)c2)CC1 | 18%[0.501 µM] | 7% | 5% | 30% | -17%
O=C(CN1CCC(C(=O)c2ccc3c(c2)OCCO3)CC1)Nc1ccccc1F | 5% | -7% | -6% | 39% | 0%
O=c1cc(-c2ccc(O)c(O)c2)oc2cc(O)c([C@@H]3O[C@H](CO)[C@@H](O)[C@H](O)[C@H]3O)c(O)c12 | / | ? | / | 11% | 32µM*!
CCCCN(C(=O)CSc1nncn1-c1ccccc1OC)c1c(N)n(Cc2ccccc2)c(=O)[nH]c1=O | 56µM* | 13% | -3% | 24% | -21%
CN(C(=O)COC(=O)c1cc[n+]([O-])cc1)c1ccccc1 | -26% | 24% | 0% | 34% | 3%
CCOc1ccc(C(=O)Nc2cccc3cccnc23)cc1 | 10%[59 µM] | 8% | -18% | 15% | -21%
CCc1ccccc1NC(=O)CCC(=O)N1CCSc2ccccc21 | / | -4% | 7% | 5% | -20%
COc1ccc(N=C2NC(=O)/C(=C\c3ccco3)S2)cc1 | ? | ? | 28µM* | ? | ?
COc1cccc(/C=N/Nc2ccnc(=O)[nH]2)c1O | 15% | 15% | 50µM* | 47% | ?
Cc1ccc(C)c(NS(=O)(=O)c2ccc3[nH]c(=O)oc3c2)c1 | 45µM* | 4% | 79µM* | -10% | -28%
CCCCn1c(N)c(N(CC(C)C)C(=O)c2ccc([N+](=O)[O-])o2)c(=O)[nH]c1=O | ? | / | 3% | 25% | -12%
COCCCN1C(=O)C(=O)/C(=C(/O)c2ccc(OC(C)C)c(C)c2)C1c1ccncc1 (configuration not stated) | 40µM* | 9% | ? | 22% | -23%

Bioassay records as filed in PubChem BioAssay.
